PAFAH1B2 inh = PAFAH1B2 enzyme inhibitors, primary screen, biochemical, fluorescence polarization, human | 1.2% of 340,000 active | AID 492953, 2010 | inhibition, % at 3.39 µM | recombinant PAFAH1B2, FP-rhodamine activity probe | Platelet-activating factor acetylhydrolase IB subunit alpha2 (Homo sapiens), P68402;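 active = inhibition above the mean of all tested compounds plus 3 SD, cut at about 24% in these data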;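 note: 0% = enzyme with DMSO and 100% = wells lacking PAFAH1B2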
Target sequence (P68402 whole entry, looked up): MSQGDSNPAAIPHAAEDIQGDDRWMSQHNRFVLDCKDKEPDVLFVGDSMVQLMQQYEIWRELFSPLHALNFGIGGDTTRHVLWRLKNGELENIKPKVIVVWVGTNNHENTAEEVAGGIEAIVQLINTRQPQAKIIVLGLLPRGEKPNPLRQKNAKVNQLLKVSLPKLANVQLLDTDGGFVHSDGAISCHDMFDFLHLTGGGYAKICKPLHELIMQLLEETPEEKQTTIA
PAFAH2 inh = PAFAH2 enzyme inhibitors, primary screen, biochemical, fluorescence polarization, human; Platelet-activating factor acetylhydrolase 2, cytoplasmic (Homo sapiens), Q99487; recombinant PAFAH2, FP-rhodamine activity probe; inhibition, % at 3.39 µM; 0.99% of 340,000 active;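 active = inhibition above the mean over all tested compounds plus 3 SD, cut at about 30% in these data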;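 note: inhibitors block probe labeling of enzyme so polarization drops; 0% = enzyme with DMSO and 100% = wells lacking PAFAH2 protein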
EBNA-1 inh = EBNA-1 DNA-binding inhibitors, primary screen, biochemical, fluorescence polarization. inhibition, % at 14.8 µM. 0.34% of 300,000 active; in the data active = inhibition above about 28%
ZTA DNA inh = counter-screen for EBNA-1 inhibitors: inhibitors of Epstein-Barr virus ZTA; 0.15% of 320,000 active; inhibition, % at 11 µM; AID 2234; P03206; ZTA-DNA binding, fluorescence polarization; in the data active = inhibition above about 33%
Target sequence (P03206 whole entry, looked up): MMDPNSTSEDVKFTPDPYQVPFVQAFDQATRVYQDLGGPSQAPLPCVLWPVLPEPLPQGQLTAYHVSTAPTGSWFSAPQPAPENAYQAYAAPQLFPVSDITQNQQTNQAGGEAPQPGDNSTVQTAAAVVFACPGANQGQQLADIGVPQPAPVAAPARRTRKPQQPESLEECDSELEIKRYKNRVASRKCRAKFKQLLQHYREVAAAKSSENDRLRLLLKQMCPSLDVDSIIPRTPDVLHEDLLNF
PAFAH1B3 inh = PAFAH1B3 enzyme inhibitors, primary screen, biochemical, fluorescence polarization, human | inhibition, % at 3.39 µM | 0.28% of 340,000 active | Platelet-activating factor acetylhydrolase IB subunit alpha1 (Homo sapiens), Q15102 | recombinant PAFAH1B3, FP-rhodamine probe | AID 492972, 2010;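 active = inhibition above the screen-wide average of all tested compounds plus 3 SD, cut at about 25% in these data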;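 note: 0% = enzyme with DMSO only and 100% = wells lacking PAFAH1B3 protein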
rCAG RNA binder = binders of r(CAG) RNA repeats, primary screen, biochemical, fluorescence; r(CAG) RNA repeat, TO-PRO-1 dye displacement fluorescence; inhibition, % at 3 µM; 1.3% of 370,000 active; AID 651821, 2012;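 active = inhibition above the plate cutoff, the mean of all test compounds on that plate plus 3 SD, cut at about 35% in these data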;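 note: 0% = DMSO alone and 100% = 100 µM mitoxantrone as full dye displacement; higher means more dye released from RNA so lower well fluorescence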
PAFAH1B3 conf FP = PAFAH1B3 enzyme inhibitors, confirmation, biochemical, fluorescence polarization, human | shares compounds with PAFAH1B3 inh | recombinant PAFAH1B3, FP-Rh activity-based probe | inhibition, % at 3.39 µM | 30% of 390 active;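 active = average inhibition over triplicate runs above the hit cutoff set in the earlier primary screen, cut at about 25% in these data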;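 note: 0% = enzyme with DMSO and 100% = wells lacking PAFAH1B3 protein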
The depositor's hits bear a star; · = no result shown; ! = not active in a repeat. This is a sample that favours compounds with a hit; in the whole collection about 2.9% have one here.

SMILES	PAFAH1B2 inh	PAFAH2 inh	EBNA-1 inh	ZTA DNA inh	PAFAH1B3 inh	rCAG RNA binder	PAFAH1B3 conf FP
[O-][n+]1onc2c1CCc1nnc(-c3ccccc3)cc1-2	4	1	2	1	78*	1	84*
CCCCCCCCN1C(=O)[C@H](CC(=O)N2CCC(c3ccccc3)CC2)C[C@@]2(C(=O)OC)CC(C)(C)CC=C12	·	·	·	·	·	4	·
Cc1c(C(=O)N2CCN(c3ccccc3F)CC2)sc2ncn(CC(=O)N3CCOCC3)c(=O)c12	3	-1	-1	5	-3	-2	·
COc1cc2nc(CN3C(=O)c4ccccc4C3=O)oc(=O)c2cc1OC	0	-8	-6	5	-2	5	·
Cc1ccc(C2=NOC(=O)/C2=C\C=C\c2ccccc2)cc1	12	16	·	·	36*	31	29*
Cn1c(SCC(=O)NC2(C#N)CCCCC2)nnc1-c1cccnc1	-5	0	15	9	0	1	·
O=C(/C=C/NNC(=O)c1ccccc1)c1ccc([N+](=O)[O-])cc1	11	0	-3	-6	29*	11	21
O=C(Cn1ncc(Cl)c(Cl)c1=O)NC1CCCCC1	1	3	·	2	29*	3	21
O=C1c2ccccc2C(=O)c2c1ccc(O)c2O	6	12	·	·	30*	10	20
O=C(N/N=C/c1cc(Br)ccc1OC(=O)c1ccc(Br)cc1)c1ccncc1	15	-19	-14	-13	26*	11	13
CCCCCCC(=O)Nc1nc(C)c(-c2csc(Nc3ccc(Cl)cc3)n2)s1	21	24	-16	13	28*	·	13
O=C(Nc1ccc(N2CCOCC2)cc1)Nc1ccc2nc(-c3ccco3)c(-c3ccco3)nc2c1	23	3	-9	-2	28*	26	18
O=C(NCCN1CCC(n2c(=O)[nH]c3ccccc32)CC1)c1ccc(Cl)c(Cl)c1	·	·	·	·	·	2	·
COC(=O)CCc1c(C)c(C(=O)c2ccc(F)cc2)c2ccccn12	4	5	8	-3	7	-2	·
COc1ccc(-n2cc(C#N)c(=O)n(Cc3ccc(F)cc3)c2=O)cc1	6	7	0	9	1	-5	·
Cc1cc(NS(=O)(=O)c2ccc(NC(=O)COc3ccccc3[N+](=O)[O-])cc2)no1	8	4	11	12	4	33	·
S=C(Nc1ccc2nsnc2c1)N1CCCCCC1	9	15	-7	-1	32*	0	10
O=S(=O)(c1cc(F)ccc1F)N1CCN2CCCC2C1 (stereo not drawn)	3	0	-4	11	3	-1	·
O=C(COC(=O)c1cccc(F)c1)Nc1cccc(S(=O)(=O)N2CCOCC2)c1	·	·	·	·	·	3	·
Cc1c(CC(=O)O)c(=O)oc2cc3oc4c(c3cc12)CCCC4	1	-6	1	-1	6	8	·
COc1ccc(CCNC(=O)c2cc([C@@H](NC(=O)OC(C)(C)C)C(C)C)sc2N)cc1OC	·	·	·	·	·	4	·
COc1cc(NC(=O)COC(=O)/C=C/c2c(C)nn(C3CCS(=O)(=O)C3)c2Cl)cc(OC)c1OC (stereo not drawn)	2	0	-10	6	2	-4	·
O=C(O)c1cccc(NC2=C(n3nnc4ccccc43)C(=O)c3ccccc3C2=O)c1	5	3	4	0	29*	8	17
O=C(COC(=O)Cc1cccs1)NCC(=O)Nc1ccc(F)cc1	7	1	·	0	42*	5	8
C/C(=N\NC(=S)Nc1ccc(F)cc1)C1CC1	7	1	-7	6	26*	1	10
SMILES	PAFAH1B2 inh	PAFAH2 inh	EBNA-1 inh	ZTA DNA inh	PAFAH1B3 inh	rCAG RNA binder	PAFAH1B3 conf FP
CCN(CC)c1ccc(/C=N/Nc2nc3ccccc3[nH]2)c(O)c1	13	6	-10	3	27*	16	26*
O=C(CSc1ccc2c(c1)OCCO2)Nc1ccc(Cl)cn1	6	1	16	-6	26*	-5	8
O=c1c(O)c(-c2ccc(O)cc2)oc2cc(O)cc(O)c12	11	2	-1	4	30*	15	24
O=C(O)CCC(=O)NNC(=O)COc1ccc2ccccc2c1Br	·	·	-12	-3	·	4	·
O=c1cc(NCCc2ccccc2)c2ccccc2o1	2	2	3	15	-4	-2	·
C=CC(=O)Nc1sc2c(c1C(N)=O)CCCC2	-1	3	7	-8	32*	1	30*
CC(=O)c1ccc(NC2=C(N3CCOCC3)C(=O)c3ccccc3C2=O)cc1	4	24	0	4	31*	-1	9
COc1cc(NCCCNC(C)C)c2nccc(C)c2c1	13	0	·	·	40*	7	13
CC(C)(C)CC(C)(C)NC(=S)NC1CCN(Cc2ccccc2)CC1	1	1	16	-5	3	-9	·
CCCCC(=O)N1CCC(NS(=O)(=O)c2ccc3c(c2)CCN3C(C)=O)CC1	·	·	·	·	·	2	·
CSc1ccc(/C=N/Nc2cccc(C(=O)O)c2)cc1	22	20	·	·	33*	·	26*
COc1ccc(/C=C2\SC(=S)N(CCCC(=O)Nc3cccc(C(=O)O)c3)C2=O)cc1OC	-7	-5	9	3	2	23	·
Cc1c(C)c2ccc(OCC(=O)NC(Cc3c[nH]c4ccc(O)cc34)C(=O)O)c(C)c2oc1=O (stereo not drawn)	8	7	4	8	12	18	·
O=C1C(=NO)CCc2ccccc21	12	18	·	·	37*	9	23
O=C1/C(=N\S(=O)(=O)c2cccs2)C([n+]2ccccc2)=C([O-])c2ccccc21	16	17	4	-18	49*	2	35*
COc1cc(NC(=O)c2cc(-c3ccccc3)nc3c2cnn3C(C)C)cc(OC)c1OC	20	-35	·	·	26*	·	21
COc1ccc(C(C(=O)NC(C)(C)C)n2c(-c3ccc(-c4ccccc4)cc3)nc3ccccc32)cc1 (stereo not drawn)	·	·	·	·	·	4	·
CCN(CC)c1ccc(NC(=O)CSc2nc3ccccc3c(=O)n2-c2ccc(C)cc2)cc1	·	·	·	·	·	13	·
CC(=O)N(/N=C1\Sc2ccccc2C1=O)c1ccccc1C	5	4	-6	5	41*	-6	54*
Cc1ccccc1-c1cc2c(nn1)-c1ccccc1C2=O	8	15	4	-3	34*	-2	7
